The results in this text go back to PubChem BioAssay AID686964 (The Scripps Research Institute Molecular Screening Center, 2013).

Among all 370,000 compounds or so, about 1,100 (0.3%) were called active. This is one part of a sample in which actives are shown more often than they occur. Cut-off read from the data, not from the text of the source: active = inhibition above about 13%; inactive = the rest.

In the test the target is Methyl-CpG-binding domain protein 2 (Homo sapiens) (UniProt Q9UBB5). In words: MBD2-DBD methyl-oligonucleotide interaction blockers – biochemical, TR-FRET, DNA-binding domain, human, primary screen (AID 686964). The settings on record: MBD2 binding to methylated oligonucleotide, at 4.4 µM, active compounds read high. On the technique in general: In TR-FRET formats the signal depends on donor and acceptor labels being close together.
Sequence of Methyl-CpG-binding domain protein 2 (Homo sapiens) (Q9UBB5 whole entry, looked up, the tested form may be a part): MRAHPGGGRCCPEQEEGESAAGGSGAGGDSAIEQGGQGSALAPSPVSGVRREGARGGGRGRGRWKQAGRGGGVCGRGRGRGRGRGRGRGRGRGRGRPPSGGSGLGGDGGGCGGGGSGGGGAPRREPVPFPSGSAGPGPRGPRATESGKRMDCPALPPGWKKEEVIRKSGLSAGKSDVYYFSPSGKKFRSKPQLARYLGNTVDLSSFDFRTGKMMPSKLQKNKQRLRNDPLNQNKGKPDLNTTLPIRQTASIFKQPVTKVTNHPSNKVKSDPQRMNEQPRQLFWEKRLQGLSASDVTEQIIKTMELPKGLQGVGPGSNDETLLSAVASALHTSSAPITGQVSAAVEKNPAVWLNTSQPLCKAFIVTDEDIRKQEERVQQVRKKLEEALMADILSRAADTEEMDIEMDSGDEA
As a reminder, the inhibition is the change of the read-out against control, counted positive when it falls. Consider `CC(C)CC(CC(C)C)=NNC(=O)c1ccc(CSc2nncn2C)cc1`, for which the inhibition is -5.89% (inactive).

As for `O=C(CCl)NC1CCCCN(Cc2cccc(C(F)(F)F)c2)C1=O` (stereo not given), the inhibition is 3.06% (inactive).

In the case of `COc1ccc(CNC(=O)c2c[nH]c3c(OC)cc(OC)cc3c2=O)cc1`, the inhibition is 23.4% (active).

Regarding `CCCCCCCCN1C(=O)[C@@H](CC(=O)NCc2ccccc2)C[C@@]2(C(=O)OC)C1=C[C@H](C(C)(C)C)O[C@@H]2C`, the inhibition was 3.75% (inactive).

Regarding `Cc1cc(C)c2nc3nc(C)cc(C)c3c(N)c2c1`, the inhibition is 19.4% (active).

`COc1ccc(-c2nnc(SCC(=O)c3ccc4c(c3)OCCO4)o2)cc1`: the inhibition was -3.62% (inactive).

With `Cc1ccc(-c2noc(CCC(=O)Nc3ccccc3N3CCN(C)CC3)n2)cc1`, the inhibition is -4.01% (inactive).

With `CC(C)CC(COCc1ccc(Cl)cc1)N1CCN(C(=O)c2ccc(C(F)(F)F)cc2)CCC1=O` (stereo not given), the inhibition is 4.33% (inactive).

With `Cc1cc(C)c2nc(-c3cccnc3)cc(C(=O)Nc3ccc(S(=O)(=O)Nc4onc(C)c4C)cc3)c2c1`, the inhibition was -1.74% (inactive).

For the compound `CO/N=C(/CS(=O)(=O)c1ccc(Br)cc1)c1ccc(OC)cc1`, the inhibition is 14% (active).

As for `NC(=O)c1ncn([C@@H]2O[C@H](C(=O)O)[C@@H](O)[C@H]2O)n1`, the inhibition was 2.1% (inactive).

As to `CCOc1ccc(-n2c(SCC(=O)Nc3ccc(OC)cc3)nc3sc4c(c3c2=O)CCN(C)C4)cc1`, the inhibition was 23.5% (active).

In the case of `COC(=O)[C@]12C[C@H](CC(=O)NCCC(C)C)C(=O)N(CCc3ccc(OC)c(OC)c3)C1=C[C@H](C(C)(C)C)O[C@@H]2C`, the inhibition is 19.2% (active).

With `CCOC(=O)c1c(C)[nH]c(C(=O)NCCN2CCOCC2)c1C`, the inhibition is 4.74% (inactive).

As to `O=C(C[C@H]1C(=O)N(c2ccc(F)c(F)c2)C[C@@H]1Cc1ccccc1)Nc1ccccc1`, the inhibition is 5.88% (inactive).

Turning to `CC(=O)c1ccccc1NC(=O)COC(=O)C1COc2ccccc2O1` (stereo not given), the inhibition was 28.3% (active).

For the compound `COc1cc(NC(=O)C2CCCN(S(=O)(=O)c3ccc(C(C)(C)C)cc3)C2)cc(OC)c1` (stereo not given), the inhibition was -0.54% (inactive).

As for `CCc1ccccc1NC(=O)CSc1nnc(-c2cccs2)o1`, the inhibition was 2.5% (inactive).

Regarding `C=CCN1C(=O)[C@@H](CC(=O)N2CCN(C(=O)OCC)CC2)[C@]2(C(=O)OCC)CCCCC/C=C/12`, the inhibition was 4.9% (inactive).

On to `CCC(=O)OCCCN1C(=O)CCC12CCC(c1ccccc1)CC2` (stereo not given), for which the inhibition was 3.38% (inactive).

With `COc1ccc(S(=O)(=O)N2CCOCC2)cc1NC(=O)c1ccc(OCC(C)C)c(OC)c1`, the inhibition is 0.42% (inactive).

Consider `Cc1c(C(=O)NCCN(C)C)oc2ccc(S(=O)(=O)N3CCCC3)cc12`, for which the inhibition is 4.85% (inactive).

As to `Cc1c(C=O)n(C)n(-c2ccccc2)c1=O`, the inhibition was 14.6% (active).

On to `O=C(NCCCc1ccccc1)[C@H](Cc1ccccc1)NC1(C(=O)NCCc2c[nH]c3ccccc23)CCC1`, for which the inhibition was -4.2% (inactive).

Consider `COC(=O)c1ccc2nc(-c3ccc(C)cc3)c(Cc3ccc(OC)cc3C)n2c1`, for which the inhibition is 7.16% (inactive).

Take `COc1nc(N(C)C)nc(N2CC(=O)N(CCNS(=O)(=O)c3ccc(C)cc3)C2=N)n1`: the inhibition was 15.6% (active).

With `O=C(CNC(=O)OCc1ccccc1)NC1CCCCNC1=O` (stereo not given), the inhibition was 0.98% (inactive).

Regarding `COc1ccc(CNC(=O)c2cc(C(=O)C3CC3)c[nH]2)cc1`, the inhibition was 1.85% (inactive).

For `CC(=O)Nc1cccc(C(=O)OCN2C(=O)c3ccccc3C2=O)c1`, the inhibition was 6.26% (inactive).

Turning to `Cc1ccc(Cn2cc(CN3[C@@H](C)COc4cc(Br)ccc4S3(=O)=O)nn2)cc1`, the inhibition is -5.2% (inactive).

Turning to `Cc1cc(C(=O)NN=C/C=C/c2ccco2)n[nH]1`, the inhibition was -1.33% (inactive).

For the compound `Cc1c(NS(=O)(=O)c2cccc(C(=O)Nc3ccc(SC(F)F)cc3)c2)c(=O)n(-c2ccccc2)n1C`, the inhibition was 7.59% (inactive).

Take `Cc1cccc(CN2CCN(C3CN(Cc4cn(Cc5ccccc5F)nn4)S(=O)(=O)C3)CC2)c1` (stereo not given): the inhibition was 5.03% (inactive).

In the case of `COc1ccc(Cl)cc1NC(=O)COC(=O)c1ccc(Br)o1`, the inhibition was -1.28% (inactive).

For the compound `CCN(CC)S(=O)(=O)c1cc(C(=O)Nc2ccccn2)ccc1C`, the inhibition was 2.21% (inactive).

As for `CN(C(=O)COC(=O)c1cc(-c2ccco2)nc2ccccc12)C1CCS(=O)(=O)C1` (stereo not given), the inhibition was 17.8% (active).

In the case of `COc1ccc2[nH]c3c(C)c4cc[n+](C)cc4c(C)c3c2c1`, the inhibition was 109% (active).

`COC(=O)c1cccc(C(=O)N2CCCC(Nc3ccc4c(c3)OCCO4)C2)c1` (stereo not given): the inhibition was 4.97% (inactive).

On to `CCOC(=O)C1CCN(C(=O)C(C)(C)NC(=O)Nc2ccc(F)c(F)c2)CC1`, for which the inhibition was -0.53% (inactive).

As to `COc1ccc(OCCCC(=O)Nc2cccc(S(=O)(=O)N3CCCCCC3)c2)cc1`, the inhibition was -2.96% (inactive).

For `O=C(NC1CCCCN(Cc2ccc(Cl)cc2)C1=O)c1ccc(Br)cc1` (stereo not given), the inhibition was -2.53% (inactive).

Consider `CCn1cc(C(=O)N2CC(C)CC(C)C2)c(=O)c2cc(S(=O)(=O)N3CCCC3)ccc21` (stereo not given), for which the inhibition is -7.45% (inactive).

Consider `COc1ccc(CSc2nnc(-c3cccc(C)c3)n2C)cc1`, for which the inhibition was 0% (inactive).

For the compound `COc1ccnc(NC(=S)N2CCN(c3ncc(C(F)(F)F)cc3Cl)CC2)c1`, the inhibition was 6.09% (inactive).

As for `O=C1CC(c2ccc3c(c2)OCO3)N=C2N(CC3CC3)C/C(=C/c3ccccc3)N12` (stereo not given), the inhibition was -1.23% (inactive).

On to `COC(=O)CN1C(=O)N/C(=C/c2ccc(OC)c(C)c2OC)C1=O`, for which the inhibition is -3.97% (inactive).

Take `CO/N=C/CC(=O)c1ccc(OC)cc1`: the inhibition was -0.8% (inactive).

Turning to `Cc1ccc(NC(=O)Cc2cccc(F)c2)c(S(=O)(=O)N2CCOCC2)c1`, the inhibition is -5.33% (inactive).

For `CCSc1ccccc1C(=O)NCc1ccc(OC)cc1`, the inhibition is -9.91% (inactive).

`O=C(Cc1ccc(Br)cc1)NCCN1CCOCC1`: the inhibition is -0.23% (inactive).

Regarding `COCCn1c(CN2CCC(Cc3ccccc3)CC2)nc2c1c(=O)n(C)c(=O)n2C`, the inhibition was 4.97% (inactive).

With `O=C(CC1CCCCC1)Nc1c2c(nn1-c1ccc(F)cc1)CS(=O)(=O)C2`, the inhibition was 15.6% (active).

For `CC(C)Oc1ccc(C2NC(=O)NC2=O)cc1` (stereo not given), the inhibition is 15.2% (active).

Regarding `CCOC(=O)C1CCCN(C(=O)c2ccc(C)c(F)c2)CC1` (stereo not given), the inhibition was -3.99% (inactive).

On to `C[C@H](O)[C@@H]1CN2CCc3ccc(-c4ccc5c(c4)OCO5)cc3[C@@H]2C[C@@H]1N(C)C(=O)C1CCCCC1`, for which the inhibition was -1.38% (inactive).
